For 23 compounds, outcome and AC50 results are on record in PubChem BioAssay (EPA / NIEHS).

Where “and” joins values, the source holds several entries; their conditions need not be identical. Equal entries are not always repeated. Some compounds were tested as several samples or in several runs, with calls that do not always agree. Calls of active or inactive are those of the source. The calls were made as follows: active = hit-call score of the fitted dose curve at least 0.9, where 1 is the maximum; inactive = score below 0.9.

Read-out in test [1]: Vascular endothelial growth factor receptor 2 (Homo sapiens) (UniProt P35968)
As to the kind of experiment: BSK_4H_VEGFRII: BioMAP Diversity Plus: 4H Assay for Vascular endothelial growth factor receptor 2 (VEGFR2) Biomarker Activity (AID 2283031).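 As to AC50: cell-surface VEGFR2 protein level quantified by ELISA.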 The following applies: primary human endothelial cells (HUVEC); actives raise or lower the signal. Summed up:
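Measured by ELISA after 24 h of compound treatment: VEGFR2 on primary human umbilical vein endothelial cells, fitted in both directions relative to DMSO. Parallel cultures received SRB staining (560 nm) for overt cytotoxicity.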

Read-out in test [2]: Human Leukocyte Antigen - DR isotype (HLADR), HLA-DRA (gene 3122)
As to the kind of experiment: BSK_BE3C_HLADR: BioMAP Diversity Plus: BE3C Assay for Human Leukocyte Antigen - DR isotype (HLADR) Biomarker Activity (AID 2283032). As to conditions: primary human bronchial epithelial cells; actives raise or lower the signal. The gist of the method: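 ELISA read-out of HLA-DR on human lung bronchial epithelial primary cells, measured 24 h post-dosing. Both increases and decreases were scored relative to DMSO vehicle.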

Read-out in test [3]: Vascular cell adhesion molecule 1 (VCAM1), VCAM1 (gene 7412)
Kind of test: BSK_4H_VCAM1: BioMAP Diversity Plus: 4H Assay for Vascular cell adhesion molecule 1 (VCAM1) Biomarker Activity (AID 2283033).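 As to outcome: cell-surface VCAM-1 protein measured by ELISA.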 As to conditions: primary human endothelial cells (HUVEC); actives raise or lower the signal. The gist of the method: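 ELISA read-out of VCAM-1 on human umbilical vein endothelium 24 hours after chemical dosing; gain or loss of signal was fitted relative to DMSO, with sulforhodamine B staining of parallel cultures flagging overt cytotoxicity.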

Read-out in test [4]: Interferon-gamma inducible Protein 10 (IP10), CXCL10 (gene 3627)
Kind of test: BSK_BE3C_IP10: BioMAP Diversity Plus: BE3C Assay for Interferon-gamma inducible Protein 10 (IP10) Biomarker Activity (AID 2283034). As to conditions: primary human bronchial epithelial cells; actives raise or lower the signal. The gist of the method: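 Chemical is dosed onto human lung bronchial epithelial primary cells, cultures are incubated 24 h, and IP-10 is then quantified by ELISA. Gain or loss of signal is fitted in both directions relative to DMSO.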

Read-out in test [5]: Monokine induced gamma interferon (MIG), CXCL9 (gene 4283)
As to the kind of experiment: BSK_BE3C_MIG: BioMAP Diversity Plus: BE3C Assay for Monokine induced gamma interferon (MIG) Biomarker Activity (AID 2283035). As to conditions: primary human bronchial epithelial cells; actives raise or lower the signal. The gist of the method: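 Primary human bronchial epithelial cells treated for 24 h; MIG levels measured by ELISA, fitted bidirectionally versus DMSO. Parallel SRB total-protein staining assessed cytotoxicity.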

Read-out in test [6]: Transforming growth factor beta 1 (TGFb1), TGFB1 (gene 7040)
Kind of test: BSK_BE3C_TGFb1: BioMAP Diversity Plus: BE3C Assay for Transforming growth factor beta 1 (TGFb1) Biomarker Activity (AID 2283036;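 as to outcome: TGF-b1 protein level measured by ELISA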). As to conditions: primary human bronchial epithelial cells; actives raise or lower the signal. Summed up:
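Primary human lung bronchial epithelial cells; compound exposure 24 h; TGF-b1 by ELISA; bidirectional fit, DMSO baseline. Parallel SRB total-protein staining for cytotoxicity.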

Read-out in test [7]: Plasminogen activator inhibitor-1 (PAI1), SERPINE1 (gene 5054)
As to the kind of experiment: BSK_BE3C_PAI1: BioMAP Diversity Plus: BE3C Assay for Plasminogen activator inhibitor-1 (PAI1) Biomarker Activity (AID 2283037). The following applies: primary human bronchial epithelial cells; actives raise or lower the signal. The gist of the method:
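Primary human lung bronchial epithelial cells; chemical dosing; 24 h; PAI-1 measured by ELISA; bidirectional fit referenced to DMSO as negative control.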

Read-out in test [8]: urokinase plasminogen activator (uPA), PLAU (gene 5328)
Kind of test: BSK_BE3C_uPA: BioMAP Diversity Plus: BE3C Assay for urokinase plasminogen activator (uPA) Biomarker Activity (AID 2283038).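 As to outcome: uPA protein level quantified by ELISA in cell cultures; uPA read one day after compound addition.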 As to conditions: primary human bronchial epithelial cells; actives raise or lower the signal. Summed up: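 ELISA for uPA on human primary bronchial epithelial cultures 24 h post-treatment, gain or loss against DMSO. Parallel SRB staining (0.1% after 10% TCA fixation, 560 nm) assessed overt cytotoxicity.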

Read-out in test [9]: Urokinase-type plasminogen activator receptor (uPAR), PLAUR (gene 5329)
As to the kind of experiment: BSK_BE3C_uPAR: BioMAP Diversity Plus: BE3C Assay for Urokinase-type plasminogen activator receptor (uPAR) Biomarker Activity (AID 2283039).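 As to outcome: cells exposed to compound for one day before measurement.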 As to conditions: primary human bronchial epithelial cells; actives raise or lower the signal. The gist of the method: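 Human bronchial epithelial primary cells; chemical exposure 24 h; uPAR by ELISA; bidirectional fit vs DMSO control.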

Read-out in test [10]: Interleukin-6 (IL6), IL6 (gene 3569)
Kind of test: BSK_CASM3C_IL6: BioMAP Diversity Plus: CASM3C Assay for Interleukin-6 (IL6) Biomarker Activity for (AID 2283040). The following applies: primary human coronary artery smooth muscle cells; actives raise or lower the signal.

Consider `COc1ccc(OC)c(N=Nc2c(O)ccc3ccccc23)c1`, for which the result in test [1], in test [5], in test [6], in test [7], in test [8] and in [10] was inactive. Further, the half-maximal activity concentration (AC50) (in general, the concentration giving half of the maximal activity seen) in [2] is 3.41 µM (active); in test [3] it was 20 µM (active); in test [4], 6.72 µM (active); in test [9], 5.41 µM (active).

On to `C=C(C)C(=O)OCCOCCOCCOC(=O)C(=C)C`, for which the outcome in test [1], in test [3], in [4], in test [5], in [6] and in test [7] was inactive. Further, the result in test [8], in [9] and in test [10] was inactive. Besides, in test [2], the AC50 was 3.97 µM (active).

In the case of `c1ccc2cc(Nc3ccc(Nc4ccc5ccccc5c4)cc3)ccc2c1`, the outcome in [1], in [2], in [3], in test [4], in test [5] and in test [6] was inactive. The result in test [7], in test [8], in [9] and in [10] was inactive.

For the compound `CS(=O)(=O)OCCCCOS(C)(=O)=O`, the outcome in test [1], in test [2], in [3], in [4], in test [5] and in test [6] was inactive. Moreover, the result in [7], in [8], in [9] and in test [10] was inactive.

As for `CC(=O)C1(C)CC2=C(CCCC2(C)C)CC1C` (stereo not drawn), the half-maximal activity concentration (AC50) in [1] is 5.33 µM (active); in test [2] it was 13.8 µM (active); in test [3], 9.63 µM (active); in test [4] it was 25.6 µM (active); in [5], 34.9 µM (active); in test [6], 12.8 µM (active). The AC50 in test [7] was 20 µM (active); in test [8], 20 µM (active); in [9], 20 µM (active); in [10], 14 µM (active).

Take `COc1cc(Cl)c(OC)cc1N`: the outcome in test [1], in test [2], in test [3], in test [4], in [5] and in test [6] was inactive. The result in [7], in test [8], in test [9] and in [10] was inactive.

Consider `CCOC(=O)C(C#N)=C(c1ccccc1)c1ccccc1`, for which the result in [1], in test [2], in test [3], in [4], in test [5] and in test [7] was inactive. In addition, the result in test [8], in [9] and in test [10] was inactive. Also, in [3], the AC50 was 36.9 µM (active).

As for `CC(C=O)Cc1ccc(C(C)(C)C)cc1` (stereo not drawn), the AC50 was 32.9 µM (active) in [1]; 28.9 µM (active) in [2]; 34.5 µM (active) in test [3]; 29.7 µM (active) in test [4]; 28.5 µM (active) in test [10]. The result in test [5], in [6], in test [7], in test [8] and in [9] was inactive.

Turning to `IC(I)I`, the outcome in test [1], in test [2], in test [3], in test [4], in test [5] and in test [6] was inactive. Moreover, the result in test [7], in test [8], in test [9] and in test [10] was inactive.

For the compound `Clc1cc(Cl)c(-c2c(Cl)c(Cl)cc(Cl)c2Cl)cc1Cl`, the AC50 is 10 µM (active) in [1]; 12.9 µM (active) in [2]; 8.56 µM (active) in test [3]; 17.5 µM (active) in test [4]; 10 µM (active) in test [7]; 1.98 µM (active) in test [9]. In addition, the result in test [5], in test [6], in [8] and in test [10] was inactive.

For the compound `C[C@@H]1CCN(C(=O)[C@H](CCCN=C(N)N)NS(=O)(=O)c2cccc3c2NC[C@H](C)C3)[C@@H](C(=O)O)C1`, the result in test [1], in test [2], in test [3], in [4], in test [5] and in test [6] was inactive. In addition, the result in test [7], in test [8], in [9] and in test [10] was inactive.

On to `CC1(C)CCC[C@]2(C)[C@H]3CCO[C@]3(C)CC[C@@H]12`, for which the concentration at half-maximal activity (AC50) in test [1] was 31.9 µM (active); in test [2] it was 23.9 µM (active) and 28.6 µM (active); in test [3], 30.4 µM (active); in test [7], 36.4 µM (active); in [8], 26.2 µM (active); in test [10], 31.5 µM (active) and 16.6 µM (active). Also, the result in test [1], in test [3], in test [4], in test [5], in [7] and in test [8] was inactive. The outcome in [9] was inactive.

In the case of `CCCCCC(C=O)=Cc1ccccc1`, the concentration at half-maximal activity (AC50) in test [1] is 31.3 µM (active); in test [2] it was 33.1 µM (active); in test [3], 30.5 µM (active); in [4], 30.6 µM (active); in test [10], 32 µM (active). In addition, the result in [5], in [6], in test [7], in test [8] and in [9] was inactive.

For the compound `C=C(C)[C@H]1CC=C(C)C(=O)C1`, the result in test [1], in test [2], in test [3], in test [4], in test [5] and in test [6] was inactive. Further, the outcome in [7], in test [8], in [9] and in test [10] was inactive.

On to `c1ccc(Oc2ccccc2)cc1`, for which the outcome in test [1], in test [2], in test [4], in test [5], in [6] and in test [7] was inactive. Further, the result in test [8], in [9] and in test [10] was inactive. The AC50 in test [3] was 28.8 µM (active).

Take `CC(C)(N=C=O)c1cccc(C(C)(C)N=C=O)c1`: the result in test [1], in test [2], in test [3], in [4], in test [5] and in test [6] was inactive. Also, the result in [7], in test [8], in test [9] and in [10] was inactive.

In the case of `COc1ccc(CCN2CCC(Nc3nc4ccccc4n3Cc3ccc(F)cc3)CC2)cc1`, the result in test [1], in test [4], in test [5], in [6], in test [7] and in [8] was inactive. Also, the result in [9] and in [10] was inactive. Also, the results for the AC50 in test [2] and in test [3] were 7.88 µM (active) and 0.0041 µM (active), respectively.

`CCCCN(CCCC)C(=O)N(CCCC)CCCC`: the AC50 in [1] was 23.7 µM (active); in [2] it was 12.5 µM (active); in test [3], 23.7 µM (active); in test [4], 9.08 µM (active); in test [5], 20 µM (active); in [6] it was 5.38 µM (active). Further, the AC50 in [7] is 9.25 µM (active); in [8], 9.69 µM (active); in [9], 7.37 µM (active); in test [10], 20 µM (active).

As for `CC=Cc1ccc(OCC)c(O)c1`, the outcome in test [1], in [2], in [3], in test [4], in test [5] and in test [6] was inactive. Further, the outcome in [7], in test [8], in test [9] and in [10] was inactive.

With `CC(=O)Nc1ccc(C(=O)CCl)cc1`, the AC50 is 9.38 µM (active) in test [1]; 15.1 µM (active) in [2]; 6.74 µM (active) in test [3]; 25.6 µM (active) in test [4]; 33.3 µM (active) in test [5]; 31.7 µM (active) in test [9]. In addition, the AC50 in [10] was 10.6 µM (active). Besides, the outcome in [6], in test [7] and in [8] was inactive.

`CC1(C)C2=CCCC(C)(C)[C@]23CC[C@H]1C3`: the outcome in test [1], in test [3], in test [5], in test [7], in [8] and in test [9] was inactive. The half-maximal activity concentration (AC50) in test [2] was 20 µM (active); in [4], 20 µM (active); in [6] it was 20 µM (active); in test [10], 30.2 µM (active).

`CSCCC=O`: the outcome in test [1], in test [2], in test [3], in test [4], in [5] and in test [6] was inactive. The result in test [7], in [8], in [9] and in [10] was inactive.

For `Cc1cc(CCC(=O)OCCOCCOCCOC(=O)CCc2cc(C)c(O)c(C(C)(C)C)c2)cc(C(C)(C)C)c1O`, the outcome in test [1], in [2], in test [3], in [5], in [7] and in test [8] was inactive. For the same compound, the result in [9] and in [10] was inactive. Besides, the AC50 is 10.1 µM (active) in test [4] and 17.8 µM (active) in test [6].
